Screening results as filed in PubChem BioAssay.
Only some compounds are listed: those with a hit (about 2.8% of all), similar ones and a draw of the others.
KCNH2 3.1 inh: qHTS for Inhibitors of KCHN2 3.1: Mutant qHTS. activity change, % (tested at about 1.8 µM). Potassium voltage-gated channel subfamily H member 2, brain isoform KCNH2 3.1 (human). 0.95% of 340,000 active. U2OS KCNH2 3.1, thallium flux FluxOr; hits give low values. AID 720553, 2013;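 active means maximum activity change below -70%; inconclusive means maximum activity change from -70% to -50%; inactive means maximum activity change above -50%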;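 further: thallium influx rate constant from kinetic fluorescence after stimulation buffer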
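Thallium flux read-out: FluxOr dye with Red40 quencher in HBSS/HEPES, 45 min at RT. Rate constants from kinetic reads were normalized to positive and negative DMSO controls. Cells: U2OS virally expressing the 3.1 isoform.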
GLP-1R inv ag: qHTS of GLP-1 Receptor Inverse Agonists (Inhibition Mode); 1.6% of 410,000 active; Potency, µM (top dose mostly 38.3 µM), actives largely listed as inhibitors; HEK293 GLP-1R CRE-luciferase, luminescence, 24 h; GLP-1R form is constitutively active; Glucagon-like peptide 1 receptor (Homo sapiens), P43220; further: nearly all actives have a fitted effect of over 55% in size
Target sequence (P43220 whole entry, looked up): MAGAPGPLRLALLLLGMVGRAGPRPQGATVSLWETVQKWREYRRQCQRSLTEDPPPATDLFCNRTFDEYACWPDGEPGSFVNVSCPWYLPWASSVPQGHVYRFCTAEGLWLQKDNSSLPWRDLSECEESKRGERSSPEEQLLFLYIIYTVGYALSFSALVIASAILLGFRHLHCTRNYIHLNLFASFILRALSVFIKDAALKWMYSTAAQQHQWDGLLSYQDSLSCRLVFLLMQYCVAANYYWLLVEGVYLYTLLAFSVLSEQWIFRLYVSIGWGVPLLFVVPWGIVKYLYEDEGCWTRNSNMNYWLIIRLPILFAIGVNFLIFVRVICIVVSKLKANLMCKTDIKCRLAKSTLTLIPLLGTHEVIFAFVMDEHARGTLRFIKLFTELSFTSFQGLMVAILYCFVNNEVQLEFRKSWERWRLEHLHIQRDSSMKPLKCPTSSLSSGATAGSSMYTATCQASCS
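Seeding at 200 cells/uL, 12 h culture, 24 hr compound treatment, then luciferase reagent and a luminescence read; cells are HEK293 stably expressing a constitutively active GLP-1R plus cAMP-responsive luciferase.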
GLS inhibitor: qHTS for Inhibitors of Glutaminase (GLS). GLS enzymatic activity, qHTS titration. Potency, µM (highest dose often 45.5 µM), usual class: inhibitors. Glutaminase kidney isoform, mitochondrial (Homo sapiens), O94925. 0.21% of 410,000 active
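Glutamate formation by hKGA was monitored fluorometrically using coupled glutamate oxidase, HRP and Amplex Red. Substrate was added as 1 mM L-glutamine solution; incubation was 30 min at RT after an initial read.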
HEK293 tox: qHTS of GLP-1 Receptor Inverse Agonists: Cytotox Screen | HEK293 cAMP-luciferase reporter cells, luminescence, 24 h | Potency, µM (series often up to 38.3 µM), most hits filed as inhibitors | 0.13% of 410,000 active;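 further: loss of luciferase light is scored as toxicity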
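Here, cytotoxicity is scored as loss of luminescence. The MLSMR collection was tested on cells seeded in medium containing 10% Nu serum, with a 24 hr compound exposure preceded by 12 hours of culture.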
hERG WT inh: qHTS for Inhibitors of KCHN2 3.1: Wildtype qHTS; U2OS, BacMam KCNH2, thallium flux FluxOr; hits give low values; 0.37% of 340,000 active; activity change, % at 1.84 µM; Voltage-gated inwardly rectifying potassium channel KCNH2 (Homo sapiens), Q12809;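 active means maximum activity change below -70%; inconclusive means maximum activity change between -70% and -50%; inactive means maximum activity change above -50%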
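U2OS cells transduced with wild-type KCNH2 virus are loaded with FluxOr dye for 45 min, and thallium flux is measured in kinetic reads before and after stimulation buffer. Rate constants are normalized to DMSO controls.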
GLP1R ag: qHTS of GLP-1 Receptor Agonists | Glucagon-like peptide 1 receptor (Homo sapiens), P43220 | HEK293 GLP-1R CRE-luciferase, luminescence, 4-6 h; cells express a hypersensitive GLP-1R form | Potency, µM (top dose mostly 45.6 µM), usual class: activators | 0.007% of 380,000 active
Large screens that a line does not name were inactive. Unless noted, the call rests on the fitted dose curve; in most records, active means well fitted curve in the direction sought with a large enough effect; inconclusive means small, poorly fitted or top-dose-only effect, or another doubt; inactive means no such curve, though single readings can be large; an effect the other way counts as inactive or inconclusive.

CN1CCN(CCCNC(=O)c2ccc(/C=C3\Sc4ccccc4N(Cc4ccc(F)cc4)C3=O)cc2)CC1	GLP-1R inv ag 10µM
O=C(O)c1ccccc1N=Nc1c(O)[nH]c2ccc([N+](=O)[O-])cc12	KCNH2 3.1 inh -127.5
O=C1CC(C(=O)N2CCN(c3ccccc3Cl)CC2)CN1Cc1ccccc1 (centres undefined)	none
O=C(NCCCN1CCOCC1)c1ccccc1N1C(=O)[C@@H]2Cc3c([nH]c4ccccc34)C(c3ccc(F)cc3)N2C1=O (some centres undefined)	KCNH2 3.1 inh -82.3, GLP-1R inv ag inconclusive
CCOc1ccccc1NC(=O)N1CCN(Cc2cc(=O)n3nc(-c4ccc(C)cc4)sc3n2)CC1	none (no result: KCNH2 3.1 inh, hERG WT inh, GLP1R ag)
O=C1OCCN1C(=O)[C@H]1[C@H](c2ccc(F)cc2)C(c2cccc(Cl)c2)=NN1c1ccc(Br)cc1	GLP-1R inv ag 8.91µM
O=C(NNC(=O)c1cc(-c2ccc(Cl)cc2Cl)nc2ccccc12)Nc1ccccc1	GLP-1R inv ag 2.8µM
CC(C)C[C@H](N)c1cn([C@@H](CCCCN)C(=O)N2CCNCC2)nn1	GLP-1R inv ag 0.891µM, HEK293 tox inconclusive
Cc1ccc(Cl)cc1NC(=O)c1cc2c(=O)n3cccc(C)c3nc2n1C	none (no result: KCNH2 3.1 inh, hERG WT inh, GLP1R ag)
CCOC(=O)Cc1csc(NC(=O)CCN2C(=O)c3ccccc3C2=O)n1	KCNH2 3.1 inh -213
CC1=C(C(=O)Nc2ccc(C)cc2C)C(c2ccccc2C)n2ncnc2N1 (centres undefined)	none (no result: KCNH2 3.1 inh, hERG WT inh)
O=C(CNC(=S)N(CCCN1CCOCC1)Cc1cccs1)NCCCN1CCOCC1	none
O=C(c1cnn(-c2ccc(F)cc2)c1-n1cccc1)N1CCN(c2ccccc2)CC1	none (no result: KCNH2 3.1 inh, hERG WT inh)
CCCOC(=O)c1cccc(NC(=O)c2c(-c3ccccc3Cl)noc2C)c1	GLP-1R inv ag 8.9µM (no result: KCNH2 3.1 inh, hERG WT inh, GLP1R ag)
Cn1c(/C=C/c2cccc([N+](=O)[O-])c2)c([N+](=O)[O-])c(=O)n(C)c1=O	GLP-1R inv ag inconclusive, HEK293 tox inconclusive
COc1ccc(CCN2C(=O)CSC2=S)cc1OC	GLP-1R inv ag 5.62µM, HEK293 tox inconclusive
Cc1ccc(CNC(=O)C23CN(Cc4ccccc4)CC2C(c2cccc([N+](=O)[O-])c2)=NO3)cc1 (centres undefined)	KCNH2 3.1 inh -72, GLP-1R inv ag inconclusive
CCOC(=O)c1c(-c2ccc(C)cc2)csc1NC(=O)c1cc2ccccc2oc1=O	KCNH2 3.1 inh -122
COc1ccc(S(=O)(=O)N2CCCCC2)cc1NC(=O)Cc1cccs1	KCNH2 3.1 inh -76
COc1ccc(-c2cc(C(F)(F)F)nc(NCCc3ccccc3)n2)cc1	GLP-1R inv ag 3.2µM (no result: KCNH2 3.1 inh, hERG WT inh)
Cc1ccc(Nc2nc(N/N=C\c3ccc4c(c3)OCO4)nc(N3CCOCC3)n2)cc1	GLP-1R inv ag 4.5µM, HEK293 tox inconclusive
O=C(COc1ccccc1)Nc1ccccc1N1CCCCC1	GLP-1R inv ag 11.2µM
CCOc1ccc(-c2[nH]ncc2-c2ccccc2)c(O)c1	GLP-1R inv ag 10µM
CCCCCN1CSC(=S)N(Cc2ccccc2)C1	GLP-1R inv ag 13µM, HEK293 tox inconclusive, hERG WT inh -74
CC(NC(=O)CSc1n[nH]c(-c2ccccc2Cl)n1)c1nc2ccccc2[nH]1 (centres undefined)	none (no result: KCNH2 3.1 inh, hERG WT inh, GLP1R ag)
CN(C)c1nc(NCc2ccccc2)nc(N/N=C/c2ccc(Br)cc2)n1	none
O=C(c1cc(-c2ccc(Br)cc2)nc2ccccc12)N1CCN(c2ccccc2O)CC1	KCNH2 3.1 inh -74, GLP-1R inv ag 2.5µM, HEK293 tox inconclusive
Nc1ccc(O)c(C(=O)O)c1	GLS inhibitor 15.8µM (no result: KCNH2 3.1 inh, GLP-1R inv ag, HEK293 tox, hERG WT inh)
COc1ccc(-n2ccnc2CN2CCCC(CO)(Cc3cccc(OC)c3)C2)cc1 (centres undefined)	GLP-1R inv ag inconclusive
COc1ccccc1C(=O)Nc1ccc(N2CCN(C(C)=O)CC2)cc1	none
Cc1cccc(OCCNC(=O)c2cccc(Oc3ccc(C(F)(F)F)cc3[N+](=O)[O-])c2)c1	GLP-1R inv ag 2.5µM
CCOC(=O)/C(=C/c1ccc(OC(F)F)cc1)C1=Nn2c(nnc2-c2ccc(Cl)cc2)SC1	KCNH2 3.1 inh -83, GLP-1R inv ag inconclusive, HEK293 tox inconclusive, hERG WT inh inconclusive
O=C(NCc1ccc2c(c1)OCO2)c1ccc(Cl)c(S(=O)(=O)N2CCOCC2)c1	KCNH2 3.1 inh -94
O=C1C=C(c2ccc3ncccc3c2)C[C@@H](c2ccc(F)cc2)C1	none
O=C(O)c1c[nH]c2ccc([N+](=O)[O-])cc2c1=O	none
CC1(C)Cc2c(c(N3CCOCC3)nc3sc(C(=O)Nc4ccc(Cl)cc4)c(N)c23)CO1	none
N/C(=N\OC(=O)c1ccc(Cl)cc1Cl)c1ccccn1	GLP-1R inv ag 5.62µM
O=C1C=C(c2ccc3ccccc3c2)C[C@@H](c2ccc(F)cc2)C1	KCNH2 3.1 inh -86, GLP-1R inv ag inconclusive
Cn1ccnc1SCc1cn2cc(Br)ccc2n1	GLP-1R inv ag 4.5µM
CN(CC(O)COc1ccccc1F)C1CCCCC1 (centres undefined)	none
COc1cccc(CN2CCN(CCc3ccccc3)C(CCO)C2)c1OC (centres undefined)	none
CCn1cc(C2=NC(C)CO2)c2ccccc21 (centres undefined)	KCNH2 3.1 inh -70.6, GLP1R ag inconclusive
N#CC(c1ccccc1)C(CC(=NO)c1ccccc1)c1ccccc1 (centres undefined)	GLP-1R inv ag 8.9µM
Cn1c(Cl)c(/C=N/OC(=O)C2CC2)c2ccccc21	KCNH2 3.1 inh -92
CC1=C(C(=O)OCc2ccccc2)C(c2cccs2)N2C(=O)CCSC2=N1 (centres undefined)	GLP-1R inv ag 11µM
O=C(C1=C[C@H](C2CC2)C[C@H](OCCCCO)O1)N1CCOCC1	hERG WT inh -88.6
CC(C)CC1=NN(C(=O)c2cccnc2)C(O)(C(F)(F)F)C1 (centres undefined)	GLP-1R inv ag inconclusive
COc1ccc(CCNC(=O)c2nn(-c3ccc(C)cc3)c(=O)c3c2c2ccccc2n3C)cc1OC	none (no result: KCNH2 3.1 inh, hERG WT inh, GLP1R ag)
Cc1cc2nc3c(=O)n(C)c(=O)n(C)c3nc2cc1N=CN(C)C	none (no result: KCNH2 3.1 inh, hERG WT inh, GLP1R ag)
CC(c1ccccc1C(O)c1ccccc1)N(C)C (centres undefined)	none
O=C(Cn1c(SCc2ccc(F)cc2)nc2cccnc21)Nc1ccccc1F	none (no result: KCNH2 3.1 inh, hERG WT inh, GLP1R ag)
Cc1ccc(-n2nc(CO)c(C(=O)NC(C)CCCc3ccccc3)n2)cc1C (centres undefined)	GLP-1R inv ag inconclusive (no result: KCNH2 3.1 inh, hERG WT inh, GLP1R ag)
